Z-score and composite z-score data for 5 compounds are collected here from PubChem BioAssay.

Each structure is given as a SMILES string. Active and inactive are the calls of the source.

The nature of assay [1]: optical density shifts of acrAB sulA E. coli – strain DRC41, OD650, 48 h, E. coli filamentation inducer project, primary screen (AID 1152).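 Also: E. coli MC1000 strain DRC41 lacking acrAB efflux pump and sulA.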 The note with it: higher = more signal, called active from +8 up or from −8 down.
Assay [2] is described as follows: probe aLefty1 binding on compound microarray – biochemical, small-molecule microarray, 635/667 nm fluorescence, primary screen (AID 1153).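 Also: score merges spot fluorescence with signal-to-noise ratio from the scanned slide images.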 The note with it: higher = more signal.
Assay [3] can be described thus: plasmodial surface anion channel blockers, osmotic lysis – cell-based, P. falciparum Indochina, OD700, 1 h, primary screen (AID 1154). The note with it: P. falciparum Indochina infected RBC osmotic lysis, higher = more signal, called active from +8 up or from −8 down.
Assay [4] in a line: plasmodial surface anion channel blockers, osmotic lysis – cell-based, P. falciparum Indochina, OD700, 2 h, primary screen (AID 1155).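 Also: lysis reports solute entry through the parasite surface anion channel PSAC.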 The settings on record: P. falciparum Indochina infected erythrocytes, higher = more signal, called active from +8 up or from −8 down.
Assay [5] is described as follows: changes in parasitized red cell lysis, either direction – P. falciparum Indochina, OD700, 3 h, PSAC antagonist project, primary screen (AID 1156). The settings on record: P. falciparum-infected erythrocytes, osmotic lysis, higher = more signal, called active from +8 up or from −8 down.
Assay [6] in a line: plasmodial surface anion channel blockers, osmotic lysis – cell-based, P. falciparum Indochina, OD700, 18 h, primary screen (AID 1157). The settings on record: P. falciparum Indochina infected erythrocytes, osmotic lysis OD700, 18 h; higher = more signal, called active from +8 up or from −8 down.
Assay [7] can be described thus: S6 kinase pathway phospho-S6 level changes – cell-based, A549, cytoblot, luminescence, serum-stimulated, primary screen (AID 1158).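 Also: serum-stimulated A549 lung adenocarcinoma cells; signal is phosphorylated S6 detected by cytoblot immunostaining with HRP secondary.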 The settings on record: 5 h, higher = more signal.
The target of assay [8] is NADPH oxidase 2 (Homo sapiens) (UniProt P04839). The assay is described as follows: compounds shifting NOX2 Amplex Red fluorescence – cell-based, HEK293-NOX2, PMA-stimulated, NOX inhibitor project, primary screen (AID 1159). Also: test concentration not given here. The settings on record: 45 min, higher = more signal, called active from +8 up or from −8 down.
The target in assay [9] is NADPH oxidase 4 (Homo sapiens) (UniProt Q9NPH5). The assay is described as follows: compounds shifting NOX4 Amplex Red fluorescence – cell-based, HEK293-NOX4, tetracycline-induced, NOX inhibitor project, primary screen (AID 1160). The note with it: HEK293-NOX4, Amplex Red H2O2 fluorescence, 45 min; higher = more signal, called active from +8 up or from −8 down.
The target in assay [10] is NADPH oxidase 5 (Homo sapiens) (UniProt Q96PH1). The assay can be described thus: compounds shifting NOX5 Amplex Red fluorescence – cell-based, HEK293-NOX5, NOX inhibitor project, primary screen (AID 1161). The settings on record: HEK293-NOX5, ionomycin, 45 min, higher = more signal.
Assay [11] is described as follows: compound effects on lung adenocarcinoma cell viability – A549, calcein-AM fluorescence, 48 h, basal, profiling panel (AID 1162). Also: test concentration not given here. The note with it: higher = more signal.
Assay [12] is described as follows: compound effects on differentiated 3T3-L1 adipocyte viability – cell-based, 3T3-L1 adipocytes, calcein-AM fluorescence, 48 h, basal, profiling panel (AID 1163). Also: test concentration not given here. The settings on record: 3T3-L1 adipocytes viability, higher = more signal.
Assay [13] is described as follows: compound effects on hepatocellular carcinoma cell viability – HepG2, calcein-AM fluorescence, 48 h, basal, profiling panel (AID 1164). Also: test concentration not given here. The settings on record: higher = more signal.
A short description of assay [14]: compound effects on multiple myeloma cell viability – MM1S, calcein-AM fluorescence, 48 h, basal, profiling panel (AID 1165).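 Also: viability of MM1S multiple myeloma cells under basal unstimulated conditions; test concentration not given here.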 The note with it: higher = more signal.
Assay [15] is described as follows: calcein-AM signal in unstimulated myeloma cells – cell-based, calcein-AM fluorescence, 48 h, PK04 Diversity Set, profiling panel (AID 1166).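 Also: cells grown under basal conditions without added stimulus; test concentration not given here.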 The note with it: RPMI8226 myeloma viability, higher = more signal.
The nature of assay [16]: JC-1 mitochondrial signal, unstimulated HepG2 cells – cell-based, JC-1 fluorescence, 24 h, 100 nL compound, profiling panel (AID 1167). Also: test concentration not given here. The note with it: HepG2 mitochondrial potential, higher = more signal.
Assay [17] is described as follows: JC-1 mitochondrial signal, unstimulated adipocytes – cell-based, JC-1 fluorescence, 3T3-L1 adipocytes, 24 h, 100 nL compound, profiling panel (AID 1168). Also: test concentration not given here. The note with it: JC-1 mitochondrial fluorescence, higher = more signal, called active from +8 up or from −8 down.
Assay [18] is described as follows: JC-1 mitochondrial signal, unstimulated myeloma cells – cell-based, JC-1 fluorescence, RPMI8226, 24 h, 100 nL compound, profiling panel (AID 1169). Also: test concentration not given here. The settings on record: JC-1 mitochondrial potential fluorescence, higher = more signal.
The nature of assay [19]: JC-1 mitochondrial signal, unstimulated MM1S myeloma – cell-based, JC-1 fluorescence, 24 h, 100 nL compound, profiling panel (AID 1170). Also: test concentration not given here. The settings on record: MM1S mitochondrial potential, higher = more signal.
Assay [20] in a line: resazurin metabolic signal in A549 cells – cell-based, resazurin fluorescence, 24 h, PK04 Diversity Set, profiling panel (AID 1171). Also: test concentration not given here. The settings on record: A549 viability, higher = more signal, called active from +8 up or from −8 down.

NADPH oxidase 2 (Homo sapiens), sequence (P04839 whole entry, looked up): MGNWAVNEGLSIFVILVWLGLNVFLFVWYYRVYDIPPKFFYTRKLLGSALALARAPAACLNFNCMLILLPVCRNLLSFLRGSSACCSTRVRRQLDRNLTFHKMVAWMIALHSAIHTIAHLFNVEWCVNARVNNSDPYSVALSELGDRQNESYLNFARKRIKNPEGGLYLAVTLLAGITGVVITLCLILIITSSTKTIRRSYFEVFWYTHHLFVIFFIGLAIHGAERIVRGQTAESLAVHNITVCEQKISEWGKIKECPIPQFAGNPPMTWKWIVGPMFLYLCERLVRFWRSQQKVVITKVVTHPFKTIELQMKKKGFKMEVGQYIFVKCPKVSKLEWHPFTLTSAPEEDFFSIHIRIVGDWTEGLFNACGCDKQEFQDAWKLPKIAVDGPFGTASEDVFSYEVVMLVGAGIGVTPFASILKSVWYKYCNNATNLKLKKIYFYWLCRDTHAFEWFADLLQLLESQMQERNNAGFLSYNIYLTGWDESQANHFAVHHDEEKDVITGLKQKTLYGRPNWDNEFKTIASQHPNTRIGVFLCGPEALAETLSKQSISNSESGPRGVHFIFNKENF
NADPH oxidase 4 (Homo sapiens), sequence (Q9NPH5 whole entry, looked up): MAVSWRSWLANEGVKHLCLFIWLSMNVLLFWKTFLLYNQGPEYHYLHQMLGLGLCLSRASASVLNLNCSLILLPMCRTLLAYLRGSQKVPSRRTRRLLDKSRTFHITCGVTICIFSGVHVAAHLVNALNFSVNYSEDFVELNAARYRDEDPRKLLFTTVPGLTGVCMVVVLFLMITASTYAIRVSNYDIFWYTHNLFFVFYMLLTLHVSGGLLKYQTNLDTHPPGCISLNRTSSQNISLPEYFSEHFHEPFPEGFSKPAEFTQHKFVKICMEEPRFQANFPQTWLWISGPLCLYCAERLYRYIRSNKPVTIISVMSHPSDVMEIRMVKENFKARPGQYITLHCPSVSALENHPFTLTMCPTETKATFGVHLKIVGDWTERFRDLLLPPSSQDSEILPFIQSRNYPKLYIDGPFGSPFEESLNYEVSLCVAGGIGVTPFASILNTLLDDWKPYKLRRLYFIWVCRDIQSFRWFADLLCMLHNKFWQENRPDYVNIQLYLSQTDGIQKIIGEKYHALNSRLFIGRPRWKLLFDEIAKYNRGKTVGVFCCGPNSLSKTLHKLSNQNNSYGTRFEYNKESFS
NADPH oxidase 5 (Homo sapiens), sequence (Q96PH1 whole entry, looked up): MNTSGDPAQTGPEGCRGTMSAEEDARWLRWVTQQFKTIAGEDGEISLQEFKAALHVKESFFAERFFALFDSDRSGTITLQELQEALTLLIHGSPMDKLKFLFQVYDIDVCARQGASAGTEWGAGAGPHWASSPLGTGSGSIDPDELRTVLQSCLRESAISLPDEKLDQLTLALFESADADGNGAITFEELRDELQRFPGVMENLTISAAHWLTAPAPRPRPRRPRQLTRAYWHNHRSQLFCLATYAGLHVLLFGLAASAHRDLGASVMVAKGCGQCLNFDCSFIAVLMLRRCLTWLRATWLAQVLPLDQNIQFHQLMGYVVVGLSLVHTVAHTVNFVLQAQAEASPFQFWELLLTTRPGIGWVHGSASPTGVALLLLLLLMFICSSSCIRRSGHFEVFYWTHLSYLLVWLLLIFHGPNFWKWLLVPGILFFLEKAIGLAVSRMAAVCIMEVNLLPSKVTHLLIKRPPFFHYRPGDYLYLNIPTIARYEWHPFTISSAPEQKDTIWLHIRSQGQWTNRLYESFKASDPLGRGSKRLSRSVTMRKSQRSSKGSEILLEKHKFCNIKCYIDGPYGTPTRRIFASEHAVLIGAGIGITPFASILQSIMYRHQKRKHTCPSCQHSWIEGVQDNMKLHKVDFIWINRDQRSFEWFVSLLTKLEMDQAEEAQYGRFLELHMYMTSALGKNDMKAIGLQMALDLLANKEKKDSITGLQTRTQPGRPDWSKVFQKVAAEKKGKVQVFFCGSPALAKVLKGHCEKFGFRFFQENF

On to `O=C1[C@H]2[C@H]3[C@H](O)[C@H](O)CC(=NO[C@@H]4O[C@H](CO)[C@@H](O)[C@H](O)[C@H]4O)[C@@H]3CC[C@H]2C(=O)N1Cc1ccccc1`, for which the z-score is 0.755 (inactive) in assay [1]; 1.3 (inactive) in assay [3]; 0.893 (inactive) in [4]; 0.742 (inactive) in assay [5]; 0.475 (inactive) in assay [6]; 0.62 in assay [7]. Besides, the z-score in [8] is 0.0811 (inactive); in assay [9] it was 1.14 (inactive); in assay [10], -0.0503; in [11] it was 0.255; in assay [12], -0.612; in [13] it was -0.379. Besides, the z-score in assay [14] is -0.176; in assay [15] it was 1.03; in assay [16], 0.981; in assay [17], -0.173 (inactive); in assay [18] it was -0.61; in assay [19], -1.98. The z-score in [20] was 0.222 (inactive). For the same compound, the composite z-score in assay [2] is -0.115.

Consider `CC(C)[C@@H](OCc1ccccc1)[C@H](C)C=NOC[C@@H](C)[C@H](OCc1ccccc1)C(C)C`, for which the z-score was 0.52 (inactive) in assay [1]; 0.641 (inactive) in [3]; 0.369 (inactive) in assay [4]; -0.423 (inactive) in assay [5]; -0.222 (inactive) in assay [6]; -0.591 in assay [7]. The z-score in assay [8] was -0.537 (inactive); in [9], -0.184 (inactive); in assay [10], -0.948; in [11] it was 0.243; in assay [12], -0.231; in assay [13], -0.661. Also, the z-score was 0.27 in assay [14]; 0.0507 in assay [15]; -0.245 in [16]; -0.149 (inactive) in assay [17]; 0.0367 in assay [18]; -0.0858 in [19]. The z-score in assay [20] is -0.689 (inactive). The same compound had a composite z-score in assay [2] of 0.233.

In the case of `COc1cccc([C@H]2Oc3ccc(OC)cc3C(=NOC(C)CN3CCCc4nc(C)c(C)cc43)[C@@H]2O)c1` (stereo not given in full), the z-score was -0.304 (inactive) in assay [1]; 2.47 (inactive) in [3]; 0.542 (inactive) in assay [4]; 0.714 (inactive) in [5]; 0.465 (inactive) in assay [6]; -0.912 in assay [7]. Besides, the z-score is -1.12 (inactive) in [8]; -0.807 (inactive) in [9]; 1.57 in [10]; -0.0217 in assay [11]; -0.529 in assay [12]; 0.778 in assay [13]. For the same compound, the z-score in [14] was 0.296; in assay [15] it was -0.627; in assay [16], 0.0313; in assay [17] it was -1.29 (inactive); in [18], 0.239; in [19], -0.947. Also, the z-score in [20] is -0.455 (inactive). This compound registered a composite z-score in [2] of 0.0809.

As to `CO[C@@H]1COC(=O)CC=C[C@@H](C)COC(=O)[C@H](COCc2ccccc2)NC(=O)CC=C[C@H]1C`, the z-score in assay [1] was -0.0825 (inactive); in assay [3] it was 0.391 (inactive); in assay [4] it was 0.331 (inactive); in [5] it was 0.195 (inactive); in assay [6] it was 0.403 (inactive); in [7], -0.186. The z-score in assay [8] was 0.978 (inactive); in assay [9], -1.24 (inactive); in assay [10], 0.941; in [11] it was 0.248; in assay [12] it was 0.268; in assay [13], 0.351. Moreover, the z-score in assay [14] was -0.987; in [15] it was -0.382; in [16], 0.575; in assay [17] it was -0.407 (inactive); in [18], -0.873; in assay [19], 1.61. Besides, in assay [20], the z-score is -0.653 (inactive). For the same compound, the composite z-score in [2] is -0.363.

As for `c1ccc(C2NCCc3c2[nH]c2ccccc32)cc1` (stereo not given), the z-score in [1] was -1.78 (inactive); in [3], 1.07 (inactive); in [4], 0.709 (inactive); in [5], 0.806 (inactive); in assay [6], -0.0204 (inactive); in assay [7], -0.513. For the same compound, the z-score in [8] is 0.943 (inactive); in assay [9], -0.561 (inactive); in assay [10], 1.23; in [11], -0.479; in assay [12], 0.381; in [13], -0.704. The z-score is -0.402 in assay [14]; -0.742 in [15]; -2.18 in [16]; -0.424 (inactive) in assay [17]; 0.0801 in [18]; 0.299 in [19]. Further, the z-score in assay [20] is 0.272 (inactive). Also, the composite z-score in assay [2] was found to be 0.155.
